Measured values reported in ChEMBL document CHEMBL3988442, “University of Dundee, Small-Polar-MMV Screening Library” (2021).

target: AMP-activated protein kinase, AMPK (Homo sapiens) (UniProt P54646+O43741+P54619+Q9UGJ0+Q9Y478+Q13131+Q9UGI9); test: AMP-dependent Kinase enzyme assay. An in vitro enzyme assay that detects ADP turnover that is directly proportional to AMPK activity. This uses naive AMPK that is activated during the assay with MK-8722; format: functional; design: scale not given: direction of the effect not stated beside the values; details: 30 µM

| Compound | Percent Effect |
| --- | --- |
| CN(CC1CCCCO1)c1nc2c(cc1C(N)=O)CCC2 (centres undefined) | -5.23% |
| COc1ccnc(CNc2nc(C)nc(C)c2C)c1 | -6.37% |
| COCCn1ccnc1C1CCN(C(=O)CSc2nnc(C)o2)CC1 | -0.22% |
| CN(C(=O)c1ccccc1N(C)S(C)(=O)=O)c1ccc(C(C)(C)C)cc1 | 6.59% |
| COc1c(C)cnc(CN2CCn3c(nnc3C(C)C)C2)c1C | 22% |
| CC(C)CN1CCC(NC(=O)N(C)Cc2csc3ccccc23)CC1 | 0.225% |
| COCCC(C)NCc1ccccc1-n1ccnc1 (centres undefined) | -0.71% |
| O=C(c1ccc2[nH]cnc2c1)N1CCC(COc2ccccn2)CC1 | -1.03% |
| COCCN(CC(F)F)c1cc(C(F)(F)F)nc2ncnn12 | 3.49% |
| N#CCCN(Cc1ccccn1)C(=O)c1cccc(CN2CCCC2)c1 | 0.67% |
| CC(=O)Nc1ccc(CNC(=O)CNCc2snnc2C)cc1 | -1.84% |
| COc1ccc(N2CCN(Cc3nc(CSC)no3)CC2=O)cc1 | 1.27% |
| COc1ncccc1CNCc1cnc(N2CCOCC2)nc1 | -1.53% |
| CC(=O)N1CCc2c(nc(N(C)C)nc2NCCCn2ccnc2C)C1 | 7.72% |
| COc1ccc(C2CN(c3ncccn3)CCN2C(C)=O)cc1 (centres undefined) | 21.2% |
| Cc1cccc(N2CCN(C(=O)CNCCn3cccn3)CC2)c1 | -3.32% |
| CC1(C)OC(=O)N(CCOc2ccc(F)cc2)C1=O | 5.04% |
| CC(C)NC(=O)C1(Cc2ccccc2-c2cncnc2)CCCNC1 (centres undefined) | 18.8% |
| CC1CN(Cc2cccc(CNC3CCCC3)c2)CCO1 (centres undefined) | 2.35% |
